In PubChem BioAssay AID1159580 (chemical genetic matrix, 2015):
The whole screen tested about 5,500 compounds, of which about 2,000 (36%) were called active. About 18% were inconclusive and are not listed. No stated cut-off is given here; in the data, active means normalized growth mostly below about 0.91 (no sharp cut-off); inconclusive means no clear call, values can overlap the other calls; inactive means mostly above about 0.92. The list shows a part of the results.

Assay: chemical genetic growth profiling, strain panel (AID 1159580);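 further: tested at 20 µM; growth read once vehicle control cultures reached saturation at 30 °C; 1 = growth at the plate median or of vehicle wells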
Details: growth OD

Measured: normalized growth

O=C(O)c1ccc(S(=O)(=O)N(Cl)Cl)cc1
inactive: S. cerevisiae deletion strains, locus YJR066W, strain TOR1, stronger effect = lower value 0.916 | S. cerevisiae deletion strains, locus YKL009W, strain mrt4, stronger effect = lower value 0.99 | S. cerevisiae deletion strains, locus YKL068W, stronger effect = lower value 1 | S. cerevisiae deletion strains, locus YKL085W, strain MDH1 (second series), stronger effect = lower value 1.01 | S. cerevisiae deletion strains, locus YKL085W, strain MDH1, stronger effect = lower value 1.01 | S. cerevisiae deletion strains, locus YKL160W, strain elf1, stronger effect = lower value 1.05 | S. cerevisiae deletion strains, locus YKL190W, strain CNB1, stronger effect = lower value 1 | S. cerevisiae deletion strains, locus YKR001C, strain vps1, stronger effect = lower value 1.02 | S. cerevisiae deletion strains, locus YKR026C, strain gcn3, stronger effect = lower value 0.977 | S. cerevisiae deletion strains, locus YKR091W, strain srl3, stronger effect = lower value 0.989 | S. cerevisiae deletion strains, locus YLL001W, strain dnm1, stronger effect = lower value 1.03 | S. cerevisiae deletion strains, locus YLL026W, stronger effect = lower value 0.976 | S. cerevisiae deletion strains, locus YLL041C, strain sdh2, stronger effect = lower value 0.989 | S. cerevisiae deletion strains, locus YLR027C, strain aat2, stronger effect = lower value 0.985 | S. cerevisiae deletion strains, locus YLR039C, strain RIC1, stronger effect = lower value 0.985 | S. cerevisiae deletion strains, locus YLR058C, strain SHM2, stronger effect = lower value 1.01 | S. cerevisiae deletion strains, locus YLR102C, strain apc9, stronger effect = lower value 1.02 | S. cerevisiae deletion strains, locus YLR113W, strain HOG1, stronger effect = lower value 0.961 | S. cerevisiae deletion strains, locus YLR221C, strain rsa3, stronger effect = lower value 1.02 | S. cerevisiae deletion strains, locus YLR258W, strain gsy2, stronger effect = lower value 0.994 | S. cerevisiae deletion strains, locus YLR262C, strain YPT6 (second series), stronger effect = lower value 1 | S. cerevisiae deletion strains, locus YLR262C, strain YPT6, stronger effect = lower value 0.995 | S. cerevisiae deletion strains, locus YLR268W, strain sec22, stronger effect = lower value 1 | S. cerevisiae deletion strains, locus YLR320W, strain mms22, stronger effect = lower value 1.05 | S. cerevisiae deletion strains, locus YLR330W, strain CHS5, stronger effect = lower value 0.999 | S. cerevisiae deletion strains, locus YLR342W, strain FKS1 (second series), stronger effect = lower value 0.993 | S. cerevisiae deletion strains, locus YLR342W, strain FKS1, stronger effect = lower value 0.983 | S. cerevisiae deletion strains, locus YLR357W, strain rsc2, stronger effect = lower value 1.01 | S. cerevisiae deletion strains, locus YLR370C, strain arc18, stronger effect = lower value 0.974 | S. cerevisiae deletion strains, locus YLR371W, strain rom2, stronger effect = lower value 1.01 | S. cerevisiae deletion strains, locus YLR384C, strain iki3, stronger effect = lower value 0.988 | S. cerevisiae deletion strains, locus YLR418C, strain cdc73, stronger effect = lower value 0.951 | S. cerevisiae deletion strains, locus YML016C, strain PPZ1, stronger effect = lower value 1.01 | S. cerevisiae deletion strains, locus YML032C, strain rad52, stronger effect = lower value 1.02 | S. cerevisiae deletion strains, locus YML120C, strain ndi1, stronger effect = lower value 1.03 | S. cerevisiae deletion strains, locus YML124C, strain tub3, stronger effect = lower value 1.03 | S. cerevisiae deletion strains, locus YMR058W, strain fet3, stronger effect = lower value 0.983 | S. cerevisiae deletion strains, locus YMR078C, strain ctf18, stronger effect = lower value 1.03 | S. cerevisiae deletion strains, locus YMR125W, strain sto1, stronger effect = lower value 1.02 | S. cerevisiae deletion strains, locus YMR129W, stronger effect = lower value 0.984 | S. cerevisiae deletion strains, locus YMR205C, strain PFK2, stronger effect = lower value 1.04 | S. cerevisiae deletion strains, locus YMR223W, strain ubp8, stronger effect = lower value 1.02 | S. cerevisiae deletion strains, locus YMR231W, strain pep5, stronger effect = lower value 0.978 | S. cerevisiae deletion strains, locus YMR307W, strain GAS1, stronger effect = lower value 0.964 | S. cerevisiae deletion strains, locus YNL067W, strain RPL9B, stronger effect = lower value 1 | S. cerevisiae deletion strains, locus YNL071W, strain lat1, stronger effect = lower value 0.998 | S. cerevisiae deletion strains, locus YNL128W, strain TEP1, stronger effect = lower value 1.02 | S. cerevisiae deletion strains, locus YNL183C, strain NPR1, stronger effect = lower value 0.926 | S. cerevisiae deletion strains, locus YNL209W, strain ssb2, stronger effect = lower value 0.983 | S. cerevisiae deletion strains, locus YNL233W, strain BNI4, stronger effect = lower value 0.997 | S. cerevisiae deletion strains, locus YNL248C, strain rpa49, stronger effect = lower value 1.06 | S. cerevisiae deletion strains, locus YNL250W, strain rad50, stronger effect = lower value 1.02 | S. cerevisiae deletion strains, locus YNL271C, strain bni1, stronger effect = lower value 1.03 | S. cerevisiae deletion strains, locus YNL298W, strain CLA4, stronger effect = lower value 1.05 | S. cerevisiae deletion strains, locus YNL307C, strain MCK1, stronger effect = lower value 1.01 | S. cerevisiae deletion strains, locus YNL322C, strain KRE1 (second series), stronger effect = lower value 0.992 | S. cerevisiae deletion strains, locus YNR049C, strain mso1, stronger effect = lower value 0.975 | S. cerevisiae deletion strains, locus YNR052C, strain pop2, stronger effect = lower value 1.01 | S. cerevisiae deletion strains, locus YOL006C, strain TOP1, stronger effect = lower value 1.01 | S. cerevisiae deletion strains, locus YOL012C, strain htz1 2.24 | S. cerevisiae deletion strains, locus YOL147C, strain pex11, stronger effect = lower value 1.02 | S. cerevisiae deletion strains, locus YOR001W, strain rrp6, stronger effect = lower value 0.944 | S. cerevisiae deletion strains, locus YOR061W, strain CKA2, stronger effect = lower value 1.01 | S. cerevisiae deletion strains, locus YOR069W, strain VPS5, stronger effect = lower value 0.998 | S. cerevisiae deletion strains, locus YOR070C, strain gyp1, stronger effect = lower value 0.967 | S. cerevisiae deletion strains, locus YOR080W, strain dia2, stronger effect = lower value 0.969 | S. cerevisiae deletion strains, locus YOR083W, strain WHI5, stronger effect = lower value 1.05 | S. cerevisiae deletion strains, locus YOR106W, strain vam3, stronger effect = lower value 1.06 | S. cerevisiae deletion strains, locus YOR136W, strain idh2, stronger effect = lower value 1.02 | S. cerevisiae deletion strains, locus YOR144C, strain elg1, stronger effect = lower value 1.02 | S. cerevisiae deletion strains, locus YOR184W, strain ser1, stronger effect = lower value 0.992 | S. cerevisiae deletion strains, locus YOR231W, strain MKK1, stronger effect = lower value 0.971 | S. cerevisiae deletion strains, locus YOR265W, strain rbl2, stronger effect = lower value 0.981 | S. cerevisiae deletion strains, locus YOR270C, strain vph1, stronger effect = lower value 1.01 | S. cerevisiae deletion strains, locus YOR290C, strain snf2, stronger effect = lower value 1 | S. cerevisiae deletion strains, locus YOR316C, strain cot1, stronger effect = lower value 1.02 | S. cerevisiae deletion strains, locus YPL051W, strain arl3, stronger effect = lower value 1.02 | S. cerevisiae deletion strains, locus YPL055C, strain LGE1, stronger effect = lower value 0.979 | S. cerevisiae deletion strains, locus YPL078C, strain atp4, stronger effect = lower value 1.05 | S. cerevisiae deletion strains, locus YPL106C, strain sse1, stronger effect = lower value 0.985 | S. cerevisiae deletion strains, locus YPL240C, strain hsp82, stronger effect = lower value 0.989 | S. cerevisiae deletion strains, locus YPL241C, strain CIN2, stronger effect = lower value 1 | S. cerevisiae deletion strains, locus YPL256C, strain CLN2, stronger effect = lower value 0.97 | S. cerevisiae deletion strains, locus YPR119W, strain clb2, stronger effect = lower value 1.02 | S. cerevisiae deletion strains, locus YPR141C, strain kar3, stronger effect = lower value 1.02 | S. cerevisiae deletion strains, locus YPR163C, strain tif3, stronger effect = lower value 1.04 | S. cerevisiae deletion strains, locus YPR167C, strain met16, stronger effect = lower value 1.02 | S. cerevisiae deletion strains, strain wtn01, stronger effect = lower value 1.01 | S. cerevisiae strains, strain wild type, stronger effect = lower value 1
